This is part of a sample that, as a whole, favours compounds with a hit. Of some 83,000 tested, about 20% had one in any assay.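 For each line, cells grew in 96-well plates with the test compound present at a single concentration for 48 hours.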 Calls of active or inactive are those of the source.

This assay relates to MCF7 breast. In words: NCI-60 one-dose screen, 48 h (100 = growth as untreated, 0 = no growth, -100 = all killed). As to conditions: 10 µM unless noted. The protocol: Growth inhibition of the MCF7 human tumor cell line is measured as a screen for anti-cancer activity. Cells are grown in 96 well plates and exposed to the test compound for 48 hours. Compounds are tested at a single concentration, which is 10^-5 M for most compounds. The reported endpoint is percent growth (GI% or GIPRCNT), where numbers from 0 - 100% represent growth inhibition, and numbers from -100% - 0 represent cell death. For example, a value of 40 represents 60% growth inhibition. A value of 0 means no net growth occurred over the course of the experiment. A value of -40 indicates 40% of cells at the beginning of the experiment died by the end of the experiment. A value of -100 means all cells are dead at the end of the experiment.
NCI-60 Human Tumor Cell Lines Screen was performed using the standard one-dose NCI protocol, which is described in more detail at https://dtp.cancer.gov/discovery_development/nci-60/default.htm.
Compounds with GIPRCNT values below 10 were considered active. Activity score was based on GIPRCNT using the following formula: […]
Score is 0 for GIPRCNT values of 100 or above, 50 for GIPRCNT values of 0, and 100 for GIPRCNT values of -100.
Consider `Oc1cccc2oc(=S)[nH]c12`, for which the growth was 101% (inactive).
`COC(c1ccccc1)(c1ccccc1)c1ccccc1`: the growth is 115% (inactive).
Then `CC1(C)CC[C@]2(C(=O)Nc3ccccn3)CC[C@]3(C)C(=CC[C@@H]4[C@@]5(C)C/C(=C/c6ccncc6)C(=O)C(C)(C)[C@@H]5CC[C@]43C)[C@@H]2C1`, with 21.7% (inactive).
With `COc1ccc2c(c1)c1nc3cc(C)c(C)cc3nc1n2CCN(C)C`, the growth is -69.9% (active).
Then `COc1ccc(/C=C(\C#N)c2cc3ccccc3n2C(C)=O)cc1`, with 53.7% (inactive); and `Cn1c2ccccc2c2c3c(c4c5cccnc5[nH]c4c21)C(=O)N(O)C3=O`, with 12.9% (inactive); and `NC(=O)[C@@H]1CC2CCC1C2` (stereo not given in full), with 103% (inactive).
Then `C=C(C)[C@@H]1CC[C@]2(C=O)CC[C@]3(C)[C@H](CC[C@@H]4[C@@]5(C)C/C(=C/c6cccnc6)C(=O)C(C)(C)[C@@H]5CC[C@]43C)[C@@H]12`, with 40.5% (inactive); and `C/C(=C(/c1ccccc1)c1ccc(N2C(=O)c3cccc4c(NCc5ccccc5)ccc(c34)C2=O)cc1)c1ccccc1`, with 89.9% (inactive).
Then `CC(=O)N1N=C(c2ccc(C)cc2)CC1c1ccc(Oc2ccc(Br)cc2)cc1` (stereo not given), with 81.8% (inactive); and `CN(C)c1ccc(N=C2C=CC(=O)C=C2)cc1`, with 72.3% (inactive).
On to `COc1cc2c3c(c4c5ccccc5[nH]c4c2c(OC)c1OC)C(=O)N(O)C3=O`, for which the growth was 20.4% (inactive).
For `COC(=O)C(N)CSC(c1ccccc1)(c1ccccc1)c1ccccc1` (stereo not given) the value was 13.1% (inactive); for `COc1ccc2c(c1)c(-c1nc(-c3c[nH]c4ncccc34)cs1)cn2CCCN1CCCCC1`, 10% (active); for `Cc1ccc(N(CC(=O)Nc2ccc(S(=O)(=O)N3CCC(N4CCCC4)CC3)cc2)S(=O)(=O)c2ccc(Cl)cc2)cc1`, 14.2% (inactive).
For `Brc1ccc2[nH]cc(-c3nc(-c4c[nH]c5ncccc45)cs3)c2c1` the value was 32.3% (inactive); for `O=[N+]([O-])c1cccc(/C=N\Nc2ccccc2)c1`, 64.5% (inactive).
Then `C=C1C(=O)O[C@H]2[C@H]1CC/C(Cn1cc(-c3ccc(F)cc3)nn1)=C\CC[C@@]1(C)O[C@@H]21`, with -55.6% (active).
With `COC(=O)c1cc(=O)nc(N/N=C/c2ccc(C)cc2)s1`, the growth was 89.9% (inactive).
For `C=C1CC[C@@H](C(=O)OC)Cc2nc(C)ccc21` the value was 98% (inactive); for `CN1CCN(c2ccc3nc(-c4[nH]ncc4Nc4ncnc5c4OCCCN5)[nH]c3c2)CC1`, -57.2% (active); for `O=C(CCCCCn1c2ccccc2c2c3c(c4c5ccccc5[nH]c4c21)C(=O)N(O)C3=O)N1CCOCC1`, 15.7% (inactive).
For `O=c1c2sc3ncc(Br)cc3c2ncn1-c1cccc(Cl)c1` the value was 94.2% (inactive).
For the compound `COc1cccc(-c2nn(-c3ccccc3)cc2-c2ccnc(NCCCNS(=O)(=O)c3ccc(Br)cc3)c2)c1`, the growth was 29.6% (inactive).
For `COc1cccc(NC(=O)c2sc3nc4c(cc3c2N)C(=O)CCC4)c1` the value was 29.4% (inactive).
On to `COc1cc(OC)c2c(c1)c1nc3cc(C)c(C)cc3nc1n2CCN(C)C`, for which the growth was 66.2% (inactive).
Then `CN1CCN(c2nc(-c3csc(-c4cccs4)n3)cc3ccccc23)CC1`, with 40.8% (inactive); and `C=C1C(=O)O[C@H]2[C@H]1CC/C(Cn1cc(-c3ccc(OC)cc3)nn1)=C\CC[C@@]1(C)O[C@@H]21`, with -41.3% (active).
For `CC(=O)c1c(C)[nH]c(-c2nc3ccc(N4CCN(C)CC4)cc3[nH]2)c1-c1ccc(N(C)C)cc1` the value was 8.22% (active); for `CC/C(=N/NC(N)=O)c1ccccc1`, 97% (inactive); for `COc1ccc2[nH]cc(-c3nc(-c4c[nH]c5ncccc45)cs3)c2c1`, 32.5% (inactive).
Then `COc1ccc(C(=O)c2cc(OC)c(OC)c(OC)c2)cc1/C=C/C(=O)c1cc(OC)c(OC)c(OC)c1`, with 75.2% (inactive).
In the case of `COc1cc2ncnc(Nc3ccc(Oc4ccnc(C)c4)c(C)c3)c2cc1NC(=O)CC1CCSS1` (stereo not given), the growth was -69.6% (active).
Then `C=COCCCCCCCCCCCCCCCCCC`, with 104% (inactive); and `CCCCCC1CCCCN1C(=O)OCC` (stereo not given), with 99.3% (inactive).
For `C=C1C(=O)O[C@H]2[C@H]1CC/C(COC(=O)N[C@H](Cc1c[nH]c3ccccc13)C(=O)OC)=C\CC[C@@]1(C)O[C@@H]21` the value was 14.7% (inactive); for `C/C(=N\Nc1cc(C)c2ccccc2n1)c1ccccn1`, -82.9% (active).
For `Cc1cc(C)c(NC(=O)c2sc3nc4c(cc3c2N)CCCC4)c(C)c1` the value was 23.7% (inactive); for `CCN1CCN(C(=O)[C@@]2(C)CC[C@]3(C)CC[C@]4(C)C(=CC(=O)[C@@H]5[C@@]6(C)CC[C@H](OC7C[C@@H](O)[C@@H](O)C(C)O7)C(C)(C)[C@@H]6CC[C@]54C)[C@@H]3C2)CC1` (stereo not given in full), 24.5% (inactive).
Take `N#CC1=C(N)Oc2c(c(N)nn2-c2ccccc2)C1c1ccc(Cl)cc1Cl` (stereo not given): the growth was 98.3% (inactive).
